Results: PubChem BioAssay AID1159580 (chemical genetic matrix, 2015)
Several values for one entry are separate records, joined by “and”; a condition that tells them apart may be missing. Equal entries are not always repeated. The whole screen tested about 5,500 compounds, of which about 2,000 (36%) were called active. Another 18% or so got no clear call; they are omitted. Cut-off read from the data, not from the text of the source: active = normalized growth mostly below about 0.91 (no sharp cut-off); inconclusive = no clear call, values can overlap the other calls; inactive = mostly above about 0.92. The list shows a part of the results.

Test: chemical genetic growth profiling, strain panel (AID 1159580);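 note: tested at 20 µM; growth read once vehicle control cultures reached saturation at 30 °C; 1 = growth at the plate median or of vehicle wells; lower values mean less growth of the strain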
Conditions: S. cerevisiae deletion strains, growth OD

Measured: normalized growth

CC12CCC3C(CC3(C)C)C(C)(CCC1=O)O2 (stereo unspecified)
inactive: locus YAL021C, strain ccr4, stronger effect = lower value 1.04 | locus YAL026C, strain drs2, stronger effect = lower value 1.01 | locus YAL030W, strain snc1, stronger effect = lower value 0.994 | locus YBL061C, strain skt5, stronger effect = lower value 0.99 | locus YBR009C, strain hhf1, stronger effect = lower value 1.01 | locus YBR021W, strain FUR4, stronger effect = lower value 1.01 | locus YBR023C, strain chs3, stronger effect = lower value 0.996 | locus YBR171W, strain sec66, stronger effect = lower value 0.985 | locus YBR229C, strain ROT2, stronger effect = lower value 1.01 | locus YBR231C, strain swc5, stronger effect = lower value 0.983 | locus YBR279W, strain paf1, stronger effect = lower value 1.02 | locus YCL011C, strain gbp2, stronger effect = lower value 1.01 | locus YCL016C, strain dcc1, stronger effect = lower value 1.01 | locus YCL029C, strain bik1, stronger effect = lower value 1.03 | locus YCL061C, strain MRC1, stronger effect = lower value 1.01 | locus YCL069W, strain vba3, stronger effect = lower value 1 | locus YCR088W, strain abp1, stronger effect = lower value 0.981 | locus YDL005C, strain med2, stronger effect = lower value 0.972 | locus YDL035C, strain GPR1, stronger effect = lower value 1.01 | locus YDL040C, strain nat1, stronger effect = lower value 0.99 | locus YDL074C, strain BRE1, stronger effect = lower value 1.07 | locus YDL101C, strain DUN1, stronger effect = lower value 1.02 | locus YDL185W, strain tfp1, stronger effect = lower value 1.02 | locus YDL192W, strain arf1, stronger effect = lower value 1.01 | locus YDR001C, strain nth1, stronger effect = lower value 0.986 | locus YDR069C, strain doa4, stronger effect = lower value 1.01 | locus YDR101C, strain arx1, stronger effect = lower value 0.983 | locus YDR137W, strain rgp1, stronger effect = lower value 0.977 | locus YDR159W, strain sac3, stronger effect = lower value 0.982 | locus YDR162C, strain NBP2, stronger effect = lower value 1.03 | locus YDR195W, strain ref2 0.934 | locus YDR297W, strain sur2, stronger effect = lower value 1.01 | locus YDR318W, strain mcm21, stronger effect = lower value 1.03 | locus YDR334W, strain swr1, stronger effect = lower value 1 | locus YDR335W, strain msn5, stronger effect = lower value 1 | locus YDR388W, stronger effect = lower value 1.01 | locus YDR392W, strain spt3, stronger effect = lower value 0.939 | locus YDR502C, strain sam2, stronger effect = lower value 1.04 | locus YEL003W, strain gim4, stronger effect = lower value 0.995 | locus YEL037C, strain rad23, stronger effect = lower value 1.01 | locus YEL061C, strain CIN8 (second series), stronger effect = lower value 0.992 | locus YEL061C, strain CIN8, stronger effect = lower value 1.01 | locus YER015W, strain faa2, stronger effect = lower value 1 | locus YER016W, strain bim1, stronger effect = lower value 0.988 | locus YER110C, stronger effect = lower value 1.02 | locus YER111C, strain swi4, stronger effect = lower value 0.987 | locus YER155C, strain BEM2 (second series), stronger effect = lower value 0.967 | locus YER155C, strain BEM2, stronger effect = lower value 1.01 | locus YER167W, strain BCK2, stronger effect = lower value 1 | locus YFR010W, strain ubp6, stronger effect = lower value 1.01 | locus YGL078C, strain dbp3, stronger effect = lower value 1.01 | locus YGL086W, strain mad1, stronger effect = lower value 1.01 | locus YGL167C, strain pmr1, stronger effect = lower value 0.99 | locus YGL173C, strain kem1, stronger effect = lower value 0.999 | locus YGL227W, strain vid30, stronger effect = lower value 0.989 | locus YGL240W, strain doc1, stronger effect = lower value 0.943 | locus YGL248W, strain PDE1, stronger effect = lower value 1.05 | locus YGL253W, strain hxk2, stronger effect = lower value 1.02 | locus YGR078C, strain PAC10, stronger effect = lower value 1.04 | locus YGR135W, strain pre9, stronger effect = lower value 1.05 | locus YGR252W, strain gcn5, stronger effect = lower value 1.07 | locus YHR013C, strain ard1, stronger effect = lower value 1.01 | locus YHR027C, strain rpn1, stronger effect = lower value 0.988 | locus YHR030C, strain SLT2, stronger effect = lower value 1.01 and 1.05 | locus YHR079C, strain IRE1 (second series), stronger effect = lower value 1.02 | locus YHR079C, strain IRE1, stronger effect = lower value 1.03 | locus YHR094C, strain hxt1, stronger effect = lower value 1.01 | locus YHR129C, strain ARP1, stronger effect = lower value 1.01 | locus YHR142W, strain chs7, stronger effect = lower value 1 | locus YHR200W, strain rpn10, stronger effect = lower value 1.02 | locus YIL066C, strain RNR3, stronger effect = lower value 1.01 | locus YIL073C, strain SPO22, stronger effect = lower value 1.08 | locus YIL125W, strain kgd1, stronger effect = lower value 1 | locus YIR030C, strain dcg1, stronger effect = lower value 1.02 | locus YJL092W, strain hpr5, stronger effect = lower value 0.997 | locus YJL095W, strain BCK1 (second series), stronger effect = lower value 1.01 | locus YJL095W, strain BCK1, stronger effect = lower value 1.06 and 1.04 | locus YJL115W, strain asf1, stronger effect = lower value 0.976 | locus YJL129C, strain trk1, stronger effect = lower value 0.991 | locus YJL134W, strain LCB3, stronger effect = lower value 1.02 | locus YJL154C, strain vps35, stronger effect = lower value 0.991 | locus YJL164C, strain tpk1, stronger effect = lower value 1.04 | locus YJL166W, strain qcr8, stronger effect = lower value 0.984 | locus YJL168C, strain set2, stronger effect = lower value 1.01 | locus YJL187C, strain SWE1 (second series), stronger effect = lower value 1.04 | locus YJL187C, strain SWE1, stronger effect = lower value 1
